The nature of assay [1]: Nuclear factor erythroid 2-related factor 2/antioxidant responsive element (Nrf2/ARE) small molecule agonists: luciferase reporter gene qHTS assay in human keratinocytes (AID 1919969). Further: nearly all actives have a fitted effect of over 35% in size. Further: potency means the concentration at half of the fitted maximal effect.
In assay [2] the target is KiSS-1 receptor (Homo sapiens) (UniProt Q969F8). The experiment in a line: Human kisspeptin (KISS1R) small molecule agonists, calcium flux assay in KISS1R-HEK293 cells (AID 1920064; active means well fitted activation curve with a large enough effect in the repeat runs). The method, boiled down:
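Triplicate 15-concentration series were applied to dye-loaded human KISS1R HEK293 cells, and agonist-evoked calcium fluorescence was captured for 3 min.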
Background: Calcium assays in cells follow changes in intracellular calcium, usually with a dye or a luminescent sensor.

A short description of assay [3]: G protein-coupled receptor (GPCR) small molecule agonists, calcium flux assay: HEK293 wild type cell line counter screen (AID 1920065). In short, it runs like this:
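Non-specific calcium responders were flagged by adding DMSO-dissolved compounds to dye-loaded cells and reading 480/540 nm fluorescence each second for 3 min; ATP served as positive control.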

Assay [4] can be described thus: p53 small molecule agonists, cell-based qHTS assay with human liver microsomes (AID 1963577).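 Further: p53 response element beta-lactamase reporter cells with liver microsomes plus NADPH.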 In short, it runs like this: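 Steps: plate p53RE-bla cells, incubate 5 h at 37 C; add compound in DMSO; add microsomes (0.5 mg/mL final) and NADPH (0.5 mg/mL final); incubate 16 h at 37 C; add LiveBLAzer, 2 h RT; read fluorescence.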
(In general: qHTS replaces the single test concentration by a dilution series.)

Assay [5] can be described thus: p53 small molecule agonists, cell-based qHTS assay with rat liver microsomes (AID 1963578). The method, boiled down: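 Metabolic activation is supplied by rat liver microsomes with NADPH (each 0.5 mg/mL final). p53RE-bla cells incubate with compound 16 h at 37 C; reporter activity is measured by LiveBLAzer fluorescence.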
Assay [6] is described as follows: p53 small molecule agonists, cell-based qHTS assay with human liver microsomes: qHTS cell viability counter screen (AID 1963579). Further: nearly all actives have a fitted effect of over 45% in size. The method, boiled down:
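After the 460/530 nm beta-lactamase read, CellTiter-Glo was added to the same wells and luminescence measured after 30 min at room temperature, giving viability of p53RE-bla cells treated 16 h with compounds plus microsomes and NADPH.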

Assay [7] in a line: p53 small molecule agonists, cell-based qHTS assay with rat liver microsomes: qHTS cell viability counter screen (AID 1963580). Further: nearly all actives have a fitted effect of over 45% in size. The method, boiled down: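 Luminescent ATP readout (CellTiter-Glo, 30 min at room temperature) reports viability of p53RE-bla HCT-116 cells after 16 h at 37 C with test compounds under metabolic activation by rat liver microsomes and NADPH at 0.5 mg/mL final each.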

Assay [8] is described as follows: p53 small molecule agonists, cell-based qHTS assay (AID 1963582; active means well fitted activation curve with a large enough effect in the signal ratio in the repeat runs, not every such curve was filed as active; the % refers to the signal ratio). In short, it runs like this:
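Beta-lactamase reporter cells (p53RE-bla) treated with compounds for 16 h at 37 C; FRET substrate, 2 h, room temperature; fluorescence intensity.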

The target of assay [9] is 5-hydroxytryptamine receptor 2A (Homo sapiens) (UniProt P28223). The experiment in a line: 5-hydroxytryptamine receptor 2A (HTR2A) small molecule agonists, cell-based qHTS assay (AID 1963587). Further: nearly all actives have a fitted effect of over 30% in size. Further: potency means the concentration at half of the fitted maximal effect. In short, it runs like this: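 HTR2A-CHO cells, plated 18 h at 37 C/5% CO2, dye-loaded 1 h at 37 C; compounds in DMSO added by pin tool (agonist mode). Intracellular calcium flux read as kinetic fluorescence on FDSS over 2 min at 1 s intervals.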

The target in assay [10] is Muscarinic acetylcholine receptor M1 (Homo sapiens) (UniProt P11229). The experiment in a line: Cholinergic receptor muscarinic 1 (CHRM1) small molecule antagonists, cell-based qHTS assay (AID 1963588). Further: nearly all actives have a fitted effect of over 40% in size. In short, it runs like this:
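Compounds were tested at 15 concentrations in three independent runs. Dye-loaded CHRM1-CHO cells were exposed 5 min at room temperature before stimulation by acetylcholine added at 50nM. Intracellular calcium was read kinetically on FDSS for 3 min.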

The target is the same in assay [11]. The experiment in a line: Cholinergic receptor muscarinic 1 (CHRM1) small molecule agonists, cell-based qHTS assay (AID 1963589). Further: nearly all actives have a fitted effect of over 35% in size. The method, boiled down:
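qHTS, 15-point titration, 3 independent runs: compounds pin-transferred onto dye-loaded CHRM1-CHO cells (human M1), calcium fluorescence followed every second to detect agonism.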

The nature of assay [12]: cAMP Responsive Elements (CRE) small molecule agonists, cell-based qHTS assay (AID 1963590). In short, it runs like this: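 Quantitative HTS for CRE agonists: HEK 293T CRE-bla cells, overnight plating, 3 h compound incubation at 37 C/5% CO2, then 2 h room-temperature LiveBLAzer B/G FRET substrate loading.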
The nature of assay [13]: cAMP Responsive Elements (CRE) small molecule antagonists, cell-based qHTS assay (AID 1963591; active means well fitted inhibition curve with a large enough effect in the signal ratio in the repeat runs, not every such curve was filed as active; the % refers to the signal ratio; further: potency means the concentration at half of the fitted maximal effect). The method, boiled down:
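Fluorescence intensity from cleaved LiveBLAzer B/G substrate (2 h, room temperature) quantified CRE-bla activity in HEK 293T cells exposed 3 h to compound with 0.25 uM final NKH477.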

The target of assay [14] is Beta-2 adrenergic receptor (Homo sapiens) (UniProt P07550). The assay can be described thus: Adrenergic beta2 receptor (ADRB2) small molecule antagonists, cell-based qHTS assay (AID 1963592). Further: nearly all actives have a fitted effect of over 50% in size. Further: potency means the concentration at half of the fitted maximal effect. The method, boiled down:
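Assay format: CHO-ADRB2 cells, 18-20hr seeding at 37C/5% CO2, then compound plus 1nM isoproterenol agonist mix for 0.5hr RT. Homogeneous time-resolved fluorescence cAMP detection after 1hr, expressed as 665/615 nm ratio.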

Assay [15] has the same target. The assay can be described thus: Adrenergic beta2 receptor (ADRB2) small molecule agonists, cell-based qHTS assay (AID 1963593).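 Further: CHO cells stably overexpressing human ADRB2.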 The method, boiled down:
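CHO cells stably over-expressing ADRB2 were plated overnight at 37C, then dosed with compounds plus a stimulation mix containing 100uM IBMX and 25uM Ro-20-1724 for 0.5hr at room temperature. cAMP was measured by HTRF competition, 1hr.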

In assay [16] the target is D(2) dopamine receptor (Homo sapiens) (UniProt P14416). The experiment in a line: Dopamine D2 receptor (DRD2) small molecule agonists, cell-based qHTS assay (AID 1963594). Further: nearly all actives have a fitted effect of over 35% in size. The method, boiled down:
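HEK293 cells stably expressing DRD2 were cultured 24 h at 37 C, then given Ro20-1724 (0.1 mM final) and compounds for 10 min at room temperature. NKH477 (200nM) was then added for 30 min. cAMP was read by HTRF.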

Assay [17] shares this target. The assay can be described thus: Dopamine D2 receptor (DRD2) small molecule antagonists, cell-based qHTS assay (AID 1963595; active means well fitted inhibition curve with a large enough effect in the signal ratio in the repeat runs, with a control signal flat; the % refers to the signal ratio; further: potency means the concentration at half of the fitted maximal effect). In short, it runs like this:
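HEK293 cells stably expressing DRD2 were preincubated with 0.1 mM Ro20-1724, then with compound for 10 min at room temperature. Cells were stimulated with 200 nM NKH477 plus 12 nM quinpirole for 30 min, and cAMP was read by HTRF.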

A short description of assay [18]: p53 small molecule agonists, cell-based qHTS assay: qHTS cell viability counter screen (AID 1963581). Further: nearly all actives have a fitted effect of over 45% in size. The method, boiled down:
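Multiplexed with the reporter read, a CellTiter-Glo step (30 min, room temperature) gauges ATP-based viability of HCT-116 p53RE-bla cells after 16 h compound incubation at 37 C.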

Assay [19] has as its target 5-hydroxytryptamine receptor 2A (Homo sapiens) (UniProt P28223). The assay can be described thus: 5-hydroxytryptamine receptor 2A (HTR2A) small molecule antagonists, cell-based qHTS assay (AID 1963586). Further: nearly all actives have a fitted effect of over 45% in size. The method, boiled down:
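CHO cells stably expressing human HTR2A were plated for 18 h at 37 C, then loaded with calcium dye for 1 h. Compounds were preincubated 5 min at room temperature before DOI (4 nM solution) was added. Kinetic fluorescence was read for 3 min.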

The target of assay [20] is Gonadotropin-releasing hormone receptor (Homo sapiens) (UniProt P30968). The assay can be described thus: Human gonadotropin-releasing hormone receptor (GnRHR) small molecule agonists, calcium flux assay in GnRHR-HEK293 cells (AID 1920063). Further: nearly all actives have a fitted effect of over 35% in size. In short, it runs like this:
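Calcium flux, agonist mode, human GnRHR stably integrated in HEK293; dye 1 h at 37 C before compound; Ex/Em=480/540 kinetic read, 3 min; 15 concentrations, triplicate.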

Several values for one entry are separate records, joined by “and”; a condition that tells them apart may be missing. Equal entries are not always repeated. Inconclusive results are not listed. Activity calls are given as the source filed them. Unless noted, the call rests on the fitted dose curve.

Beta-2 adrenergic receptor (Homo sapiens), sequence (P07550 whole entry, looked up): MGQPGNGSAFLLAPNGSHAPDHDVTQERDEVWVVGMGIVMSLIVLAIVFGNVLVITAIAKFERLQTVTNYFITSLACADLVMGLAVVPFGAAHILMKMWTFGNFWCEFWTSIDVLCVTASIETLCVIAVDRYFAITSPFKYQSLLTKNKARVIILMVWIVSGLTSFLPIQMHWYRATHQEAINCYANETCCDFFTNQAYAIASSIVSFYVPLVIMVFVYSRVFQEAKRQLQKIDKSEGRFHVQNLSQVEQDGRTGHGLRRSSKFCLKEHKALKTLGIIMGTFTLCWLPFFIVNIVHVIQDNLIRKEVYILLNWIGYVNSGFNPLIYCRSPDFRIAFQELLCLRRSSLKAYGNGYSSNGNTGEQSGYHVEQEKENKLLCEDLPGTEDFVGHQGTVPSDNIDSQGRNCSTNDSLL
D(2) dopamine receptor (Homo sapiens), sequence (P14416 whole entry, looked up): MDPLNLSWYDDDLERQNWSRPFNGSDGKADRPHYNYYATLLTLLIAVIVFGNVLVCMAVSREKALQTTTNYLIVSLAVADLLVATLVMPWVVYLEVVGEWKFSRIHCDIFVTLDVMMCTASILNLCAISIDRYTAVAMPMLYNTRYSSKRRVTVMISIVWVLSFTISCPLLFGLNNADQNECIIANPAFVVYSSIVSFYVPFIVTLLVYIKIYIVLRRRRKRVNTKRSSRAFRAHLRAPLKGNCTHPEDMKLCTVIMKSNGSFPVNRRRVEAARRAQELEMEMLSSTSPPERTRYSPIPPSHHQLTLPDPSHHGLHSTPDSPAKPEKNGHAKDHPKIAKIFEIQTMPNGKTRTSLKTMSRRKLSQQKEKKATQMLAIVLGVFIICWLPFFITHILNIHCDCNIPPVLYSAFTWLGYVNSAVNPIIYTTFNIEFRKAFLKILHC
5-hydroxytryptamine receptor 2A (Homo sapiens), sequence (P28223 whole entry, looked up): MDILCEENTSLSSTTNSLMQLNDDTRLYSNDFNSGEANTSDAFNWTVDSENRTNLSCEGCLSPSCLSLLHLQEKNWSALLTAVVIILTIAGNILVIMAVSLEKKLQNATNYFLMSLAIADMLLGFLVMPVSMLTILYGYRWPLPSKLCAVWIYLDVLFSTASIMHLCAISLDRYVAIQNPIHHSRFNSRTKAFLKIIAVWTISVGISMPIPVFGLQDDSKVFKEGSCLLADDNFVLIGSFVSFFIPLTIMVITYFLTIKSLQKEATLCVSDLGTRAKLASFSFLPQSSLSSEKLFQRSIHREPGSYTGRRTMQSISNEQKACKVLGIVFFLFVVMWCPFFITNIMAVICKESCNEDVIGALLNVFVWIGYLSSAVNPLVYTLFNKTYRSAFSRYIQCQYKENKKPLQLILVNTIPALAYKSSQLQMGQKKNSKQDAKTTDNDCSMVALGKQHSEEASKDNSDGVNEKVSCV
KiSS-1 receptor (Homo sapiens), sequence (Q969F8 whole entry, looked up): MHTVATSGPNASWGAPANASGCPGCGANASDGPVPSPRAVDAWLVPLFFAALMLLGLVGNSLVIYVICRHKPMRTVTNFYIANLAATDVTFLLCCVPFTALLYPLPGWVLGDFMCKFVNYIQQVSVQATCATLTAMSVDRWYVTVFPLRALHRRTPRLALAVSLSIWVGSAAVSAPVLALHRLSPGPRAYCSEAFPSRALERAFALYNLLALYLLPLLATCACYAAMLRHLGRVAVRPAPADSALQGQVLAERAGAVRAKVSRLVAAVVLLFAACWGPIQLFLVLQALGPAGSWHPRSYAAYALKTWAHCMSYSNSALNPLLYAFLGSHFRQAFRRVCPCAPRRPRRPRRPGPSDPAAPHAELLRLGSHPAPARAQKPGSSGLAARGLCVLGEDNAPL
Muscarinic acetylcholine receptor M1 (Homo sapiens), sequence (P11229 whole entry, looked up): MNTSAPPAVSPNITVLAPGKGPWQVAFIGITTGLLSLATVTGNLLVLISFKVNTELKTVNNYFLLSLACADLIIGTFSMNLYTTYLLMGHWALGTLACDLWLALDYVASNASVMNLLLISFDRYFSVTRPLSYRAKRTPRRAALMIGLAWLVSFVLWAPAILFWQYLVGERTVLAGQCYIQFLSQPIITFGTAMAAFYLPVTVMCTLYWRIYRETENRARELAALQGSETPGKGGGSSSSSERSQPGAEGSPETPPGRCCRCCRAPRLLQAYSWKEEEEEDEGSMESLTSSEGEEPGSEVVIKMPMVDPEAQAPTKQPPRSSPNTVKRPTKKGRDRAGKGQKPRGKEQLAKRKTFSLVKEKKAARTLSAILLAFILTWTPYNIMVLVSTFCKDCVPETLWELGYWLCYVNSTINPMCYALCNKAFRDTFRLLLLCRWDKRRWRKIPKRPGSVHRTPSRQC
Gonadotropin-releasing hormone receptor (Homo sapiens), sequence (P30968 whole entry, looked up): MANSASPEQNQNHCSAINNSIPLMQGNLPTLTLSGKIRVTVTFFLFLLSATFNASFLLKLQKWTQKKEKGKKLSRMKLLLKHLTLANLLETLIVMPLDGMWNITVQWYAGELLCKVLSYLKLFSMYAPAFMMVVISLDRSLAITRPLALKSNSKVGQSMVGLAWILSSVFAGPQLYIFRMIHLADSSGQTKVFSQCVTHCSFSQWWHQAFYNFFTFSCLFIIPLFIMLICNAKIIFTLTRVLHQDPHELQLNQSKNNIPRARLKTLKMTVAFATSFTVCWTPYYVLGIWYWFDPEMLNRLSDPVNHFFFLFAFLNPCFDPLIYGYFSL

Take `CCC(C)(C)c1cc(O)c(C(C)(C)CC)cc1O`: the Potency was 4.86 µM (active) in assay [1] and 4.9 µM (active) in assay [9]. Also, the Potency entry in assay [2], in assay [3], in assay [4], in assay [5], in assay [6] and in [7] was “inactive” throughout. The Potency result in [8], in assay [10], in assay [11], in assay [12], in [13] and in assay [14] was “inactive” in each case. Moreover, the Potency entry in assay [15], in assay [16] and in assay [17] was “inactive” each time.

In the case of `CN[C@H]1CC[C@@H](c2ccc(Cl)c(Cl)c2)c2ccccc21`, the Potency result in assay [1], in assay [2], in [3], in assay [4], in assay [5] and in [6] was “inactive” each time. Besides, the Potency entry in assay [18], in [8], in assay [13], in assay [14] and in assay [16] was “inactive” each time. Further, the Potency in [17] is 15 µM (active).

Take `CCCC(CC)c1ccccc1` (stereo not given): the Potency entry in [1], in assay [2], in [3], in [4], in assay [5] and in [18] was “inactive” each time. Moreover, the Potency result in assay [8], in assay [19], in assay [9], in assay [10], in [11] and in assay [12] was “inactive” each time. In addition, the Potency result in [13], in assay [14], in assay [16] and in assay [17] was “inactive” throughout.

For the compound `CC(=O)SCC(CC(=O)c1ccc(C)cc1)C(=O)O` (stereo not given), the Potency entry in assay [1], in [20], in assay [6], in [7], in assay [18] and in assay [9] was “inactive” throughout. In addition, the Potency entry in [10], in assay [11], in assay [13], in assay [14], in assay [15] and in assay [16] was “inactive” throughout. The Potency entry in assay [17] was “inactive”.

Regarding `Cc1cc([N+](=O)[O-])ccc1N`, the Potency result in assay [1], in assay [2], in [3], in [4], in [5] and in assay [6] was “inactive” each time. Moreover, the Potency entry in [7], in assay [18], in assay [8], in assay [19], in [9] and in assay [10] was “inactive” throughout. The Potency result in assay [11], in [13], in [14], in [16] and in assay [17] was “inactive” each time.

As to `CC(COc1ccc(C(C)(C)C)cc1)OS(=O)OCCCl` (stereo not given), the Potency result in assay [1], in assay [2], in [3], in assay [4], in assay [5] and in assay [6] was “inactive” throughout. Further, the Potency result in [8], in assay [19], in assay [10], in assay [11], in [12] and in assay [14] was “inactive” throughout. In addition, the Potency result in assay [16] and in assay [17] was “inactive” in each case. In assay [13], the Potency is 43.5 µM (active).

Consider `O=C1c2ccccc2C(=O)N1SC1CCCCC1`, for which the Potency in [1] is 21.7 µM (active) and 24.3 µM (active). The Potency result in assay [2], in assay [3], in [4], in [5], in assay [6] and in assay [18] was “inactive” throughout. For the same compound, the Potency entry in assay [8], in [19], in [10], in assay [11], in assay [13] and in [14] was “inactive” each time. In addition, the Potency entry in [15], in assay [16] and in assay [17] was “inactive” in each case.

As for `CCCCC/C(=C\c1ccccc1)CO`, the Potency entry in [1], in assay [2], in assay [3], in assay [4], in assay [5] and in assay [6] was “inactive” throughout. In addition, the Potency result in assay [7], in [18], in assay [8], in [19], in [10] and in assay [16] was “inactive” each time. Moreover, the Potency entry in assay [17] is “inactive”. Further, in [9], the Potency is 54.3 µM (active).

Turning to `OCCN1CCN(CCCN2c3ccccc3Sc3ccc(C(F)(F)F)cc32)CC1`, the Potency result in assay [1], in assay [2], in assay [3], in assay [4], in [6] and in assay [7] was “inactive” each time. The Potency result in assay [18], in assay [12] and in assay [13] was “inactive” each time. Further, the Potency in assay [14] is 10.6 µM (active).

For the origin of these results see PubChem BioAssay (Tox21).
